Hits are enriched below; roughly 3.1% of the tested compounds scored in any of these assays.
PLK1 PBD inh – blocks phosphopeptide binding to human PLK1 polo-box domain. P53350. Plk1 PBD binding of FITC phosphopeptide, fluorescence polarization. Potency, µM, for inactives: max response, negative = inhibition, usual class: inhibitors. actives 2.8% (n = 360,000). AID 720504; also: potency is read from the fitted curve at half-maximal effect; series mostly up to about 57 µM; nearly all actives have a fitted effect of over 65% in size
GLS inh – inhibitors of human glutaminase (GLS); O94925; GLS enzymatic activity, qHTS titration; Potency, µM (doses to about 45.5 µM), inactives show at the highest dose activity change, negative = inhibition, hits mostly inhibitors; actives 0.21% (n = 410,000); also: potency is read from the fitted curve at half-maximal effect
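hKGA; 45 mM KH2PO4 pH 8.2 + 0.02% Tween-20; cpd via pin tool; 1 mM Gln soln; GluOx/HRP/Amplex Red; RT 30 min; fluor. t0 & final.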
KAT2A inh – inhibitors of human GCN5L2 histone acetyltransferase. Q92830. GCN5L2 HAT assay, ThioGlo1 CoA-SH fluorescence. Potency, µM (top dose mostly 58.9 µM), without a hit: at the top dose activity change, negative = inhibition, most hits filed as inhibitors. actives 0.21% (n = 390,000); also: potency is read from the fitted curve at half-maximal effect
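qHTS, 1536-well. 20nM enzyme, pH 7.5 HEPES/EDTA/Tween-20 buffer; 15 min compound preinc., RT. Start: 75uM H3(1-25), 70uM AcCoA, 50uM ThioGlo1. Read Ex340/Em540 at t=0 (autofluorescence flag) and t=20 min.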
VDR inhibitor – vitamin D3 receptor (human) inhibition | VDR-SRC2-3 peptide fluorescence polarization, 2 h | AID 504847 | P11473 | Potency, µM, for the others: max response, negative = inhibition, actives largely listed as inhibitors | actives 0.93% (n = 400,000); also: potency is read from the fitted curve at half-maximal effect
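Compounds are added to VDR with labelled SRC2-3 coactivator peptide and held 2 h at room temperature. Inhibition of the VDR–peptide interaction is then read as a change in fluorescence polarization.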
PI4K2A block – PI4K2A (human) kinase inhibition; Q9BTU6; purified PI4K2A, ADP-Glo luminescence, 1 h; active compounds read low; activity change, negative = inhibition, % at 76.9 µM; actives 0.13% (n = 420,000); in the data active = activity change below about -50%; inconclusive = mostly about -30% to -49%;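 also: -100% = wells without enzyme as full effect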
Target sequence (Q9BTU6 whole entry, looked up): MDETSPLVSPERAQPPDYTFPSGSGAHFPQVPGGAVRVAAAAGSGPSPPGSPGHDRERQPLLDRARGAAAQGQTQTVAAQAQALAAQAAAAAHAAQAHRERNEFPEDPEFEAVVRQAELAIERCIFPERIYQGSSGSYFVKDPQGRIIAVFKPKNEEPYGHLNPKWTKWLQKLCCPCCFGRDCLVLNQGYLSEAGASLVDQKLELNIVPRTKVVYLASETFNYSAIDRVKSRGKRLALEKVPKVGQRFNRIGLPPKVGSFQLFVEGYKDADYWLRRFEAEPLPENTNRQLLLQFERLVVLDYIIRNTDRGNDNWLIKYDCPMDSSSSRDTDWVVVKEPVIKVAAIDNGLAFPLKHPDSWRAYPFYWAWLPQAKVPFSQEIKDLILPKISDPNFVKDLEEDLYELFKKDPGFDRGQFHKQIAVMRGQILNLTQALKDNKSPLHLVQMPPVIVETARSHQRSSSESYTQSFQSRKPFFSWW
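Compounds are screened against recombinant PI4K2A using PI as substrate and ATP, the latter dispensed at 300 microM. Reactions run one hour at ambient temperature before ADP-Glo detection; full inhibition defined by wells lacking enzyme.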
Starred values were filed as active, the others as inactive; ? = inconclusive; . = not tested or not shown; ! = a repeat was not active; [ ] = dose if it differs, or a comment. Unless noted, calls follow the shape of the dose curve; as a rule, active = well fitted curve in the direction sought with a large enough effect; inconclusive = small, poorly fitted or top-dose-only effect, or another doubt; inactive = no such curve, though single readings can be large; an effect the other way counts as inactive or inconclusive. Unless noted, % is scaled to controls: 0 for no effect and ±100 for the full control effect.

SMILES	PLK1 PBD inh	GLS inh	KAT2A inh	VDR inhibitor	PI4K2A block
CCn1cc(C(=O)N2CC(C)CC(C)C2)c(=O)c2cc(S(=O)(=O)N(C)C)ccc21 (stereo unspecified)	21µM*	1%	-20%	-16%	-4
COc1cccc(CN(C(=O)c2ccc([N+](=O)[O-])cc2)C2CCS(=O)(=O)C2)c1 (stereo unspecified)	12µM*	2%	-20%	?	9
COc1ccc([N+](=O)[O-])cc1N(CC(=O)N1CCN(Cc2ccccc2)CC1)S(C)(=O)=O	12µM*	?	1%	50µM*	-7
CCCn1cc(S(=O)(=O)c2ccc(Cl)cc2)c(=O)c2cc(OC)ccc21	3µM*	?	3%	?	1
CCOc1cc(CNc2ccc(O)cc2)ccc1OCc1ccc(Cl)cc1	.	14%	-5%	?	-55*
CCCCOCCCNC(=O)C[C@H]1C(=O)N(Cc2ccc(OC)cc2)C2=CCCC[C@@]21C(=O)OCC	.	.	.	.	-2
O=C1CCCC(=O)C1CS(=O)(=O)c1ccccc1	-16%	3%	-2%	40µM*	-2
O=C(OCC#CCSc1nnc(-c2cccc3ccccc23)o1)C1CCC1	.	.	.	.	-3
CC(C)(C)c1ccc(S(=O)(=O)N2CCC(c3cn4ccccc4n3)CC2)cc1	.	.	.	.	-1
Cc1ccc(OCC(=O)OCC(=O)c2cccc([N+](=O)[O-])c2)cc1C	0%	66%	1%	-3%	0
COc1ccccc1OCCCOc1ccc(/C=C2\SC(=O)NC2=O)cc1OC	?	3%	-14%	-7%	3
CCCS(=O)(=O)N1CC(=O)N(c2ccc(Cl)cc2C)C(C)(C(=O)NC2CCCC2)C1 (stereo unspecified)	.	-14%	-8%	-1%	-3
COc1cc(NC(=O)C2CCN(c3nnc(-n4cccc4)s3)CC2)cc(OC)c1	.	.	.	.	2
CC(=O)Nc1ccc(C(=O)NCCCSc2ccccc2)cc1	3%	6%	.	2%	1
CCn1cc2nc(SCc3ccc(F)cc3)n(Cc3ccc(Cl)cc3)c(=O)c2n1	.	0%	0%	2%	-3
COc1ccc(S(=O)(=O)N(Cc2cccnc2)Cc2cc3ccccc3[nH]c2=O)cc1	27µM*	-7%	-7%	-23%	-2
CC1=C(C)CC(C(=O)N2CCN(Cc3ccc4c(c3)OCO4)CC2)C(C(=O)O)C1 (stereo unspecified)	-8%	5%	2%	8%	-1
CCN(CC)C(=O)c1sc(NC(=O)c2cc(-c3ccc(C)s3)nc3ccccc23)c(C(=O)OC)c1C	15µM*	-4%	-8%	-29%	-3
Cc1ccc(C(=O)Nc2ccc(S(=O)(=O)O)c3cc(S(=O)(=O)O)cc(S(=O)(=O)O)c23)cc1NC(=O)c1cccc(NC(=O)Nc2cccc(C(=O)Nc3cc(C(=O)Nc4ccc(S(=O)(=O)O)c5cc(S(=O)(=O)O)cc(S(=O)(=O)O)c45)ccc3C)c2)c1	.	8.9µM*	?	22µM*	?
c1ccc2c(c1)Cn1c-2nc2ccccc21	-1%	8%	-7%	-13%	-53*
O=C1N2Cc3ccccc3C2CS(=O)(=O)N1Cc1ccccc1 (stereo unspecified)	.	.	.	.	-2
CC(C)N1C/C(=C/c2cccnc2)C(=O)/C(=C/c2cccnc2)C1	-10%	0%	-5%	?	1
COC(=O)C1CN(C2CC2)CCS(=O)(=O)N1Cc1cn(Cc2ccccc2)nn1 (stereo unspecified)	.	.	.	.	-3
O=S1(=O)c2ccc(Br)cc2OC[C@@H](Cc2ccccc2)N1Cc1cn(CCC2OCCO2)nn1	.	.	.	.	3
O=C(NCCN1CCC(Cc2ccccc2)CC1)C1CCCN(S(=O)(=O)c2ccc([N+](=O)[O-])cc2)C1 (stereo unspecified)	.	.	.	.	3
SMILES	PLK1 PBD inh	GLS inh	KAT2A inh	VDR inhibitor	PI4K2A block
Cc1cc(=O)c2c(O)c3c(O)cc(O)c4c5c(O)cc(O)c6c(O)c7c(=O)cc(C)c8c1c2c(c34)c(c65)c78	.	.	18µM*	?	.
CC(=O)c1cc(-c2ccccc2)c(=O)n2c1CCC2	.	.	.	.	-1
Cc1cc(NCCCn2ccnc2)n2ncc(-c3ccc(Cl)cc3)c2n1	-12%	19%	-5%	-19%	-8
Cc1ccsc1/C=C1/SC(N2CC(C)OC(C)C2)=NC1=O (stereo unspecified)	30µM*	-9%	-6%	-17%	9
O=S(=O)(c1ccccc1)N1CCN(S(=O)(=O)c2ccccc2)C1	-2%	9%	2%	0%	-1
CCN(CC)C(=O)c1sc(NC(=O)c2ccoc2C)c(C(=O)OC)c1C	21µM*	-13%	-5%	?	2
NS(=O)(=O)c1cccc(NC(=O)c2cc3ccccc3o2)c1	21µM*	-18%	7%	-15%	4
COc1ccc(C2=NCCc3cc(OC)c(OC)cc32)cc1OC	0%	-7%	-5%	8%	8
N#Cc1c(Nc2ccccc2Cl)s[nH]c1=O	?	?	?	?	-1
C=CCN1C(=O)[C@H](CC(=O)NCC23CC4CC(CC(C4)C2)C3)[C@@]2(C(=O)OCC)CCCC=C12	.	.	.	.	-5
CC(=O)N[C@H]1[C@H](O[C@@H]2c3ccc(c(Cl)c3)Oc3cc4cc(c3O[C@@H]3O[C@H](CO)[C@@H](O)[C@H](O)C3C)Oc3ccc(cc3Cl)C[C@H]3NC(=O)[C@@H](N)c5ccc(O)c(c5)Oc5cc(O)cc(c5)[C@H](NC3=O)C(=O)N[C@H]4C(=O)N[C@H]3C(=O)N[C@@H]2C(=O)N[C@@H](C(=O)O)c2cc(O)cc(O[C@H]4O[C@H](CO)[C@@H](O)C(O)[C@@H]4O)c2-c2cc3ccc2O)O[C@H](CO)[C@@H](O)[C@@H]1O (stereo partly specified)	.	16µM*	-14%[21.4 µM]	-7%	.
O=C(NC1CC1)c1cc(-c2ccco2)nc2ccccc12	21µM*	?	?	-11%	?
COc1ccccc1N1CCNC(C)C1=O (stereo unspecified)	8.4µM*	?	-10%	79µM*	2
COCCOCC(OC)OC	.	.	.	.	-5
C/C=C\C=C/C(=O)Nc1cccc(C2=NOC3(C2)C[C@@H](C(N)=O)N(C(=O)/C=C/C=C\C)C3)c1 (stereo partly specified)	?	11µM*	-35%	?	?
O=C(Cc1cccc(F)c1)N1CCOCC1	21µM*	-5%	.	-10%	11
O=C(c1ccc(C(F)(F)F)n(Cc2ccc(Cl)cc2)c1=O)N1CCOCC1	-6%	1%	-5%	?	0
c1csc(CNc2ncnc3ccc(-c4ccoc4)cc23)c1	.	-9%	-11%	32µM*!	-1
COc1ccc(-c2noc(CN3CCN(C(=O)c4cccs4)CC3)n2)c(OC)c1OC	21µM*	1%	-24%	-19%	-2
O=c1[nH]cnc2c1sc1nc(-c3ccccc3)c3c(c12)CCCC3	0%	4%	-5%	-7%	-1
Cc1ccc(-n2sc3cc(F)ccc3c2=O)c(C)c1	3µM*	?	.	.	1
COc1ccc(C(=S)N2CCOCC2)cc1OC(=O)c1ccccc1Cl	19µM*	12%	-11%	-21%	13
CCOc1ccc(CNC(=O)c2ccccc2NC(=O)C2=CSCCO2)cc1	24µM*	8%	?	?	-2
COc1ccc(NC(=O)Cc2ccc(Cl)c(Cl)c2)cn1	-14%	4%	-1%	-15%	4
Fc1ccccc1NC(=S)Nc1cccc2cnccc12	30µM*	5%	-1%	?	-16
SMILES	PLK1 PBD inh	GLS inh	KAT2A inh	VDR inhibitor	PI4K2A block
O=C(c1ccccc1)N1CC[C@H]2[C@H](CCCN2Cc2ccccc2)C1	.	.	.	.	3
CCN1C(=O)S/C(=C/c2ccsc2)C1=O	-4%	1%	-1%	1%	4
COC(=O)c1cccc(NC(=O)c2cccc(OC)c2)c1	0%	-4%	.	10%	?
Cc1ccc(NC(=O)CSc2nnc3c(n2)[nH]c2ccccc23)cc1	-1%	-5%	-3%	4%	-8
CCOC(=O)[C@@H](N)CS	.	-13%	49%	40µM*	.
CC[N+]1(C)CCC(O)(c2ccc(OC)cc2)C(C(=O)c2ccc(OC)cc2)C1 (stereo unspecified)	6.7µM*	-10%	.	?	31
